Results as given in PubChem BioAssay AID1259313 (Sanford-Burnham Center for Chemical Genomics, 2017).
In all, about 340,000 compounds went through this assay and about 8,500 (2.5%) were called active.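 Rule for the calls: active = melting temperature shift of at least 10% of the positive control shift, at one fixed dose; inactive = the rest.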 The sample as a whole holds a higher share of actives than the screen did.

Tested on: Glutamate receptor ionotropic, NMDA 3A (GRIN3A) ligand-binding domain
Assay: NR3A LBD thermal stabilization by compounds – biophysical, differential scanning fluorimetry, uHTS, primary screen (AID 1259313)
Settings: at 25 µM, stronger effect = higher value, 0% = protein alone, 100% = glycine-bound protein

Row | SMILES | Tm shift relative to glycine control
1 | COc1ccc(C)cc1S(=O)(=O)N(CC(=O)Nc1cccc([N+](=O)[O-])c1)c1ccc(C)cc1 | 17.5% (active)
2 | COc1ccc(CN2CCN(Cc3ccc(OC)c(OC)c3OC)CC2)cc1 | -0.74% (inactive)
3 | O=C(Nc1ccccc1)c1ccc2nsnc2c1 | 1.64% (inactive)
4 | Cc1ccc(-c2nn(-c3ccccc3)cc2/C=C/C(=O)Nc2cccc(S(N)(=O)=O)c2)cc1 | 28.9% (active)
5 | CC(=O)N1CCN(C(=O)c2cc(-c3ccc(C)o3)nc3ccccc23)CC1 | 40% (active)
6 | Cc1cccc(N=C2NC(=O)/C(=C/c3cn(C)c4ccccc34)S2)c1 | 26.7% (active)
7 | O=C(COc1ccccc1F)Nc1nc(-c2ccccn2)cs1 | -41.9% (inactive)
8 | O=C(Nc1ccc(N2CCOCC2)nc1)c1c(F)cccc1F | 1.58% (inactive)
9 | Cc1cccc(C(=O)N2CCN(S(=O)(=O)N3CCCCC3)CC2)c1 | 11.1% (active)
10 | CCOC(=O)C[C@H]1c2ccc(C(F)(F)F)cc2S(=O)(=O)N1c1ccccc1 | -5.05% (inactive)
11 | Cc1cc(NS(=O)(=O)c2ccc(NC(=O)C(C)Oc3cccc(C)c3C)cc2)nc(C)n1 (stereo not given) | 3.5% (inactive)
12 | COc1ccc(NS(=O)(=O)c2ccc(NC(=S)NC(=O)/C=C/c3ccc(C)cc3)cc2)nn1 | -7.2% (inactive)
13 | O=C(CC1(O)C(=O)N(CN2CCOCC2)c2ccccc21)c1ccccc1 (stereo not given) | 27.8% (active)
14 | O=C(c1ccccc1)C(Cn1cncn1)C(Sc1ccccc1)c1ccccc1 (stereo not given) | 0.35% (inactive)
15 | COc1ccc(NC(=O)c2cc(-c3cc(OC)c(OC)c(OC)c3)nc3ccccc23)c(OC)c1 | 1.42% (inactive)
16 | COc1ccccc1N1CCN(/N=C/c2ccc(O)cc2O)CC1 | 1.98% (inactive)
17 | CCCCN(CC)C(=O)C1CCCN(S(=O)(=O)c2cccc3nsnc23)C1 (stereo not given) | -4.45% (inactive)
18 | CCOC(=O)/C(C#N)=C\c1c(C)cc(C)c(COC(C)=O)c1C | -1.41% (inactive)
19 | Cc1cccc(NC(=O)Nc2ccc3c(c2)OCO3)n1 | -1.41% (inactive)
20 | Cn1cccc1C(=O)OCC(=O)NCCc1ccccc1 | -0.25% (inactive)
21 | CC1CC(C)CN(CCC(=O)Nc2ccc3c(c2)CCC3)C1 (stereo not given) | 2.54% (inactive)
22 | Cc1nc2ccccc2c(=O)n1NC(=O)c1ccc(Cl)c([N+](=O)[O-])c1 | 0.49% (inactive)
23 | CC(C)c1cc(C(=O)N/N=C/C(Br)=C/c2ccccc2)n[nH]1 | 6.56% (inactive)
24 | O=C(CNS(=O)(=O)c1ccc2ccccc2c1)Nc1ccc(F)c(F)c1F | 35% (active)
25 | CC1CCCC(NC(=O)CSc2nccn2C)C1C (stereo not given) | 3.2% (inactive)
